Lassa entry inh: inhibitors of Lassa virus binding or cell entry; Lassa virus pseudotype entry inhibition, cell reporter; Potency, µM (highest dose often 37.9 µM), hits mostly inhibitors; 300,000 compounds, 1.2% hits; AID 540256; calls by dose curve; tested in HEK293 cells; note: nearly all actives have a fitted effect of over 50% in size
AMA1-RON2 inh: inhibitors of Plasmodium falciparum AMA1-RON2 interaction; Potency, µM (series often up to 58.2 µM), hits mostly inhibitors; AlphaScreen AMA1-biotinylated RON2 peptide binding; 360,000 compounds, 0.2% hits; active = well fitted inhibition curve with a large enough effect; inconclusive = small, poorly fitted or top-dose-only effect; inactive = no such curve, though single readings can be large or run the other way; note: nearly all actives have a fitted effect of over 45% in size
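AMA1 (3D7) with his tag at 25 nM final met compounds first, then biotinylated RON2 peptide at 25 nM; detection used donor plus acceptor beads, 10 µg/mL apiece, read by AlphaScreen after 30 min at room temperature.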
Cycloheximide cs: affects cycloheximide protein synthesis inhibition readout, counter-screen. cell reporter, cycloheximide protein synthesis inhibition counterscreen. max response, %. 300,000 compounds, 12% hits. AID 2314; in the data active = max response mostly above about 13%, no sharp cut-off; inactive = mostly below about 14%; note: read at 38.3 µM for the half of the compounds with a filed dose
Shiga inhibitor: blocks Shiga toxin action in Vero cells; 290,000 compounds, 9.2% hits; Vero cells, Shiga toxin protein synthesis inhibition reporter; inhibition, % at 38.7 µM; AID 2315; in the data active = inhibition mostly above about 28%, no sharp cut-off; inactive = mostly below about 43%
Marburg entry inh: blocks Marburg virus binding to or entry into cells. 300,000 compounds, 1.8% hits. Marburg virus pseudotyped entry inhibition, cell reporter. Potency, µM (titrated, usually from 37.8 µM), most hits filed as inhibitors; calls by dose curve; tested in HEK293 cells
Numbers stand for hits; n = inactive; u = inconclusive; x = not tested or not shown; + = active, no number. Only a selection was taken, and hits are over-represented in it overall.

SMILES	Lassa entry inh	AMA1-RON2 inh	Cycloheximide cs	Shiga inhibitor	Marburg entry inh
CN(C)c1ccc(N=Nc2ccccc2C(=O)OCC(=O)N2CCCC2)cc1	n	u	n	n	n
CCOC(=O)c1ccc(NC(=O)Cn2cc(C(=O)C3CC3)c3ccccc32)cc1	u	x	x	x	n
O=C(COC(=O)CNC(=O)c1ccccc1)Nc1nc(-c2ccccc2)cs1	u	n	25	n	u
Oc1cc(NCc2cccnc2)ccc1-c1nc2ccccc2o1	u	n	53	84	u
O=C(NC1CC1)C1=C[C@@H](c2ccc(Br)cc2)C[C@@H](OCc2ccc(CO)cc2)O1	x	n	n	n	x
O=C(NCCc1ccccn1)c1ccc(OC2CCN(Cc3ccccn3)CC2)cc1	x	n	83.1	64.1	x
CCOC(=O)c1ccccc1NC(=O)N(C)CCc1c(C)nn(CC)c1C	n	x	x	x	x
COCCCNC(=S)Nc1ccc(N2CCCCC2)cc1	n	n	n	84	u
CC1CCN(C(=O)c2cc(-c3ccco3)on2)CC1	u	n	27	66	u
CCCC(=O)Nc1ccc(NC(=S)NC(=O)c2cccs2)cc1	n	n	n	51.1	n
Cc1ccc(C(=O)NC2CCCCNC2=O)cc1 (stereo not drawn)	x	n	28.6	93.8	x
CC(C)CC1NC(=O)N(Cc2nc3ccccc3s2)C1=O (stereo not drawn)	n	n	n	n	n
CCN1CCc2c(sc(NC(=S)NC(=O)c3ccco3)c2C(N)=O)C1	n	n	14	n	n
O=c1c2ccccc2nc(COc2ccccc2)n1/N=C/c1ccc(O)cc1O	x	n	16	94	x
Cc1ccc(OCC(=O)NCCC2=CCCCC2)cc1	n	n	n	n	u
C/C(=N\NC(=O)c1ccccc1)c1ccc(NC(=O)c2cccs2)cc1	n	n	23	106	n
COc1ccc(-c2cc3ccccc3c(=O)o2)cc1	x	n	x	x	x
Cc1cccc(Cn2c(=O)n(CCCC(=O)NCc3ccco3)c(=O)c3ccccc32)c1	u	n	n	n	u
CN1CCN(C(=O)c2cc3sc4ccccc4c3s2)CC1	n	n	39	n	n
CCN(CC)S(=O)(=O)c1ccc2oc(C(=O)Nc3ccc(OC)cc3OC)c(C)c2c1	6.5µM	n	n	n	u
CCOC(=O)c1cnc2c(OC)cccc2c1NCc1cccnc1	x	n	n	n	x
CCOC(=O)c1ccc(NC(=O)N2CCCCCC2)cc1	u	n	76	123	n
COc1ccccc1-c1cc(-c2ccccc2)nc(SC(C(N)=O)c2ccccc2)c1C#N (stereo not drawn)	u	n	n	n	14.6µM
CC(C)CCNC(=O)C1CCC(Cn2c(=O)c3sccc3n(CC(=O)NC(C)C)c2=O)CC1 (stereo not drawn)	n	x	x	x	x
Cn1c(SCC(=O)c2ccccc2)nnc1C1COc2ccccc2O1 (stereo not drawn)	n	n	42	n	n
SMILES	Lassa entry inh	AMA1-RON2 inh	Cycloheximide cs	Shiga inhibitor	Marburg entry inh
O=C(NCCCc1ccccc1)c1cnc2n(c1=O)CCS2	u	n	38	63	u
COc1nc(Nc2ccc(O)cc2)nc(OC(C(F)(F)F)C(F)(F)F)n1	u	n	n	n	n
Cc1cccc(NC(=O)CSc2nc3ccccc3nc2N2CC(C)OC(C)C2)c1 (stereo not drawn)	x	n	11	n	x
COc1ccc2c(c1)OC/C(=C/c1cccs1)C2=O	n	n	44	73	n
Cn1cnnc1SCc1nc(N)nc(Nc2ccccc2)n1	n	n	n	n	u
Cc1cc(NC(=O)c2ccc(NC(=O)C3CCCO3)cc2)ccc1Br (stereo not drawn)	x	n	42	74	x
O=C1c2ccccc2NC2(CCCC2)N1O	n	n	15.6	53.2	n
Cc1nc(Nc2cccc(Cl)c2)c2oc3ccccc3c2n1	u	n	20.2	30.9	u
Cc1ccc(NC(=O)N2CCC(NC(=O)c3ccccc3C)CC2)cc1	n	n	n	n	n
NC1=C(Br)C(=O)c2ncccc2C1=O	u	n	x	x	2.5µM
CCC(=O)Nc1ccc(-c2nnc(SCC(=O)NC[C@H]3CCCO3)n2C)cc1	x	x	x	x	n
COc1ccc(NC(=O)Cn2cc(C(=O)c3ccc(C)c(C)c3)c(=O)c3cc(OC)ccc32)cc1	n	x	x	x	n
O=C(O)c1nn(CCOc2ccccc2F)c(=O)c2ccccc12	n	n	12	n	n
CN(C)/C=N/c1sc2c(c1C#N)CCCC2	u	u	35	116	u
CC(/C=C/c1ccco1)=N\NC(=O)CNc1ccc2ccccc2c1	x	n	n	n	x
Cc1ccc(NC(=O)c2ccc(OC(=O)COc3ccc(Cl)c(C)c3)cc2)cc1	n	n	48.9	96.0	u
c1cc(CNc2ccc(N3CCOCC3)cc2)ccn1	n	n	32.8	48.7	n
COc1ccc2c(=O)c(N3C(=O)c4ccccc4C3=O)coc2c1	n	n	n	n	n
CC(C)CCNC(=O)C12CN(Cc3ccccc3)CC1C(c1ccc([N+](=O)[O-])cc1)=NO2 (stereo not drawn)	x	u	n	n	n
COCC(=O)N/N=C/c1ccc(Sc2nc3ccccc3s2)o1	n	n	n	n	n
CC(=O)c1cccc(NC(=O)N2CCc3ccccc3C2)c1	n	n	25	100	u
O=[N+]([O-])c1ccc(S(=O)(=O)N/N=C/c2ccsc2)cc1	x	n	n	n	x
Cc1cccc(CNC(=O)C2CCN(S(=O)(=O)c3cccc4nonc34)CC2)c1	n	x	x	x	x
COc1ccc2c(c1)cc(C(=O)N[C@@H](CCSC)C(=O)N1CCC(C(=O)O)CC1)n2C	n	n	n	n	n
Cc1nnc(SCSc2nnc(C)s2)s1	n	n	n	n	n
SMILES	Lassa entry inh	AMA1-RON2 inh	Cycloheximide cs	Shiga inhibitor	Marburg entry inh
S=C(Nc1ccc(Br)cc1)N1CCCC1	n	n	27	n	n
O=C(NC(=S)N1CCN(c2ccc(F)cc2)CC1)c1cccs1	n	n	n	n	u
COc1ccc(C(=O)NN)cc1	n	n	24	n	n
O=C(CCCC(=O)c1ccc(F)cc1)c1ccc(F)cc1	u	n	55	107	u
CC(CCc1ccccc1)NC(=O)c1ccc(C(=O)NC(C)CCc2ccccc2)cc1 (stereo not drawn)	u	n	n	n	u
CC1(C)CC(=O)c2c(noc2-c2ccccc2)C1	n	n	31	58	n
O=C(Nc1ccc(-c2nnc(-c3ccco3)o2)cc1)C(c1ccccc1)c1ccccc1	n	n	n	n	n
O=C(Nc1nnc(SCc2c(Cl)cccc2Cl)s1)C1CC(=O)N(c2ccc3c(c2)OCCO3)C1 (stereo not drawn)	n	n	n	n	n
Cc1ccc(S(=O)(=O)N/N=C/c2ccccc2O)cc1[N+](=O)[O-]	u	n	39	69	n
CC(=O)c1ccc(N=Nc2ccc(C)cc2)cc1	u	u	22.0	40.7	u
O=C(/C=C/c1ccc(Cl)cc1)NC(=S)Nc1ccccc1C(=O)O	x	n	n	n	x
COc1ccc(C(=O)N/N=C/c2ccccn2)cc1	x	n	x	x	x
COc1ccc(NC(=O)c2ccc(Br)o2)cc1	u	n	36	96	n
COc1cc(OC)cc(N2C(=O)N(Cc3ccc(C(C)(C)C)cc3)c3ccccc3S2(=O)=O)c1	n	x	x	x	x
CCOc1ncccc1C(=O)OCc1ccc(C(=O)OC)cc1	n	n	81.4	97.7	u
Cc1cccc(C(=O)OCC(=O)N2CCc3ccccc3C2)c1O	n	n	x	x	u

Screens deposited in PubChem BioAssay by National Center for Advancing Translational Sciences (NCATS).
